From PubChem BioAssay (NCATS)
Records with an inconclusive call do not appear. Where a call stands in place of a potency, no number is given. The source made the active and inactive calls. Calls follow the shape of the dose curve; as a rule, active = well fitted inhibition curve with a large enough effect; inconclusive = small, poorly fitted or top-dose-only effect; inactive = no such curve, though single readings can be large or run the other way. Where a SMILES comes first, the peptide text is derived from it. [ ]: non-standard residue; d: D form. dPhe(4-Cl) = N[C@H](Cc1ccc(Cl)cc1)C(=O)O; d2Nal = N[C@H](Cc1ccc2ccccc2c1)C(=O)O; dCit = NC(=O)NCCC[C@@H](N)C(=O)O; d3Pal = N[C@H](Cc1cccnc1)C(=O)O

Columns and labels:
[1] = test system: Zika virus NS2B-NS3 protease (unlinked complex); test: Primary screen GU Rhodamine qHTS for Zika virus inhibitors: Unlinked NS2B-NS3 protease assay (AID 1347159); also: nearly all actives have a fitted effect of over 60% in size
Summary of the method: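 A qHTS format was used, with compound concentrations ranging up to 114 microM. Each compound was preincubated with 25 nM NS2B-NS3 protease, and the substrate was then added at 1.5 microM. Curves were fitted with a 4-parameter Hill model.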

[2] = test system: Zika virus NS2B-NS3 protease (linked construct); test: Primary screen NINDS Rhodamine qHTS for Zika virus inhibitors (AID 1347160); also: nearly all actives have a fitted effect of over 55% in size
Summary of the method: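 Kinetic fluorescence (Ex 480 nm, Em 540 nm) over 15 min with 1.5 microM Rhodamine110 peptide and 25 nM linked protease.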

## CC(=O)N[C@H](Cc1ccc2ccccc2c1)C(=O)N[C@H](Cc1ccc(Cl)cc1)C(=O)N[C@H](Cc1cccnc1)C(=O)N[C@@H](CO)C(=O)N[C@@H](Cc1ccc(O)cc1)C(=O)N[C@H](CCCNC(N)=O)C(=O)N[C@@H](CC(C)C)C(=O)N[C@@H](CCCN=C(N)N)C(=O)N1CCC[C@H]1C(=O)N[C@H](C)C(N)=O (Ac-[d2Nal][dPhe(4-Cl)][d3Pal]SY[dCit]LRP[dA]-NH2)
[1]
  Potency: inactive
[2]
  Potency: inactive

## CC(C)CC(=O)O[C@@H]1OC=C(CO[C@@H]2O[C@H](CO)[C@@H](O)[C@H](O)[C@H]2O)[C@H]2[C@@H]3O[C@H]3[C@@](O)(CO)[C@@H]12
[1]
  Potency: inactive
[2]
  Potency: inactive

## COc1c2c(c(C)c3c1C(=O)OC3)O[C@@]1(C)CCC3(C(C)(C)O)OC(=O)CC[C@]3(C)[C@H]1C2 (stereo partly drawn)
[1]
  Potency: inactive
[2]
  Potency: inactive

## CC(C)(C)CCN1C[C@@H]2C(CNC(=O)c3cc(Cl)cc(Cl)c3)[C@@H]2C1 (stereo partly drawn)
[1]
  Potency: inactive
[2]
  Potency: inactive

## C[C@@H]1N[C@H]2N(C1=O)c1ccccc1[C@@]2(O)C[C@@H]1C(=O)N[C@@H](C)c2nc3ccccc3c(=O)n21
[1]
  Potency: inactive
[2]
  Potency: inactive

## O=C(NCc1ccc(F)cc1)C(=O)c1c[nH]c2ccccc12
[1]
  Potency: inactive
[2]
  Potency: inactive

## Cc1ccccc1-n1c([C@H](C)Nc2nc(N)nc3nc[nH]c23)nc2cccc(C)c2c1=O
[1]
  Potency: inactive
[2]
  Potency: inactive

## COC(=O)C1=C2Nc3ccccc3C23CCN2CCCC(C(C)O)(C1)C23 (stereo not drawn)
[1]
  Potency: inactive
[2]
  Potency: inactive

## CC1(C(=O)O)CCCC2(C)C3CCC4CC3(CCC12)CC4=O (stereo not drawn)
[1]
  Potency: inactive
[2]
  Potency: inactive

## C=C[C@@](C)(O)CC/C=C(\C)C(=O)O[C@@H]1[C@@H]2O[C@]2(C)[C@H]2[C@H](O[C@@H]3O[C@H](CO)[C@@H](O)[C@H](O)[C@H]3O)OC=C[C@@]12O
[1]
  Potency: inactive
[2]
  Potency: inactive

## CCOC(=O)Nc1cc(-c2ccc(C)c(NS(C)(=O)=O)c2)nn2c(C)nnc12
[1]
  Potency: inactive
[2]
  Potency: inactive

## Cn1cncc1C(N)(c1ccc(Cl)cc1)c1ccc2c(c1)c(-c1cccc(Cl)c1)cc(=O)n2C (stereo not drawn)
[1]
  Potency: inactive
[2]
  Potency: inactive

## CNC(=O)c1ccccc1Nc1nc(Nc2ccc3c(c2OC)CCC[C@@H](N2CCN(CCO)CC2)C3)ncc1Cl
[1]
  Potency: inactive
[2]
  Potency: inactive

## Cc1ncc(CCCN(C)C)cc1Nc1ncc2c(n1)-c1ccc(C(F)(F)F)cc1NC(=S)C2
[1]
  Potency: inactive
[2]
  Potency: inactive

## CCC(COC)n1nnc2c(Nc3ccc(OC)cc3C)nc(C)cc21 (stereo not drawn)
[1]
  Potency: inactive
[2]
  Potency: inactive

## Cc1ccc(-c2c(C(=O)CF)n(CCCO)c3ncnc(N)c23)cc1
[1]
  Potency: inactive
[2]
  Potency: inactive

## CC(C)C1=CC2C(CC[C@]2(C)O)[C@](C)(O)CC1 (stereo partly drawn)
[1]
  Potency: inactive
[2]
  Potency: inactive

## CCC1C(=O)N(C)c2cnc(Nc3ccc(C(=O)NC4CCC(N5CCN(CC6CC6)CC5)CC4)cc3OC)nc2N1C(C)C (stereo not drawn)
[1]
  Potency: inactive
[2]
  Potency: inactive

## Cc1cnc(NC(=O)Nc2cc(Br)c(C)cc2OCC2CNCCO2)cn1 (stereo not drawn)
[1]
  Potency: inactive
[2]
  Potency: inactive

## COc1cc2c(cc1OC)CC(=O)N(CCCNC[C@H]1Cc3cc(OC)c(OC)cc31)CC2
[1]
  Potency: inactive
[2]
  Potency: inactive

## CCCNc1ccc2ncc(-c3ccc4[nH]ncc4c3)n2n1
[1]
  Potency: inactive
[2]
  Potency: inactive

## CON(C)C(=O)[C@H](O)[C@H](Cc1ccccc1)NC(=O)c1cc2cc(Cl)ccc2[nH]1
[1]
  Potency: inactive
[2]
  Potency: inactive

## CCOc1cc2ncc(C#N)c(Nc3ccc(F)c(Cl)c3)c2cc1NC(=O)/C=C/CN(C)C
[1]
  Potency: inactive
[2]
  Potency: inactive

## CC1=CC(=O)CC(C)(C)C1/C=C/C(C)O[C@@H]1O[C@H](CO)[C@@H](O)[C@H](O)[C@H]1O[C@@H]1OC[C@](O)(CO)[C@H]1O (stereo partly drawn)
[1]
  Potency: inactive
[2]
  Potency: inactive

## CC(C)c1cc(C(=O)N2CC[C@@H](NC(=O)C3CC3)C2)n[nH]1
[1]
  Potency: inactive
[2]
  Potency: inactive

## Cc1cc(OCc2nnc(SC3CCCC3)n2-c2cccnc2)ccc1-c1ccc(S(C)(=O)=O)cc1
[1]
  Potency: inactive
[2]
  Potency: inactive

## CC1OC2OC(=O)C3(C)CC4=C(CO)C5=C(CC(=O)C4(C)C(C1=O)C23)C(C)(C)OC(=O)C5 (stereo not drawn)
[1]
  Potency: inactive
[2]
  Potency: inactive

## CC(O)CO[C@@H]1O[C@H](CO)[C@@H](O)[C@H](O)[C@H]1O (stereo partly drawn)
[1]
  Potency: inactive
[2]
  Potency: inactive

## COC(=O)c1cc(OC)c(O[C@@H]2O[C@@H](C)[C@H](O)[C@@H](O)[C@H]2O)c(OC)c1
[1]
  Potency: inactive
[2]
  Potency: inactive
